Inconclusive results are not listed. A call without a number means that no potency is given here. Where a structure was tested more than once in an assay, its records may differ in their call. Activity calls are given as the source filed them. Calls follow the shape of the dose curve; as a rule, active = well fitted inhibition curve with a large enough effect; inconclusive = small, poorly fitted or top-dose-only effect; inactive = flat fitted curve, though single readings scatter.
System: not listed separately
Assay: Drug repurposing screens with cells derived from glioblastoma tumor samples (AID 1345199); also: nearly all actives have a fitted effect of over 40% in size
Conditions: GBM patient neurospheres viability, ATP luminescence, 48 h; tumour line A
Outline: (§1)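 Four patient lines of CD133+ GBM neurospheres were screened at several concentrations; hits were retested in those lines plus three slower-growing GBM lines, using 48-hour treatment and ATP-based viability.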
Potency is read from the fitted curve at half-maximal effect.

SMILES | Potency
CCCOc1ccc2nc(NC(=O)OC)sc2c1 | 8.91 µM (active)
CC(=O)S[C@@H]1CC2=CC(=O)CC[C@]2(C)[C@H]2CC[C@@]3(C)[C@@H](CC[C@@]34CCC(=O)O4)[C@H]12 | 10 µM (active)
CC[C@H]1OC(=O)[C@H](C)[C@@H](O[C@H]2C[C@@](C)(OC)[C@@H](O)[C@H](C)O2)[C@H](C)[C@@H](O[C@@H]2O[C@H](C)C[C@H](N(C)C)[C@H]2O)[C@](C)(O)C[C@@H](C)[C@@H]2N[C@@H](COCCOC)O[C@@H]([C@H]2C)[C@]1(C)O | 11.2 µM (active)
CCOc1ccc(N=C(C)Nc2ccc(OCC)cc2)cc1 | 11.2 µM (active)
COc1cc2[nH]c(C)c(CCN3CCN(c4ccccc4)CC3)c2cc1OC | 15.8 µM (active)
Cc1ccc(C2(O)CCN(CCCC(=O)c3ccc(F)cc3)CC2)cc1 | 6.31 µM (active)
CCC(=O)OCC(=O)[C@@]1(OC(=O)CC)[C@@H](C)C[C@H]2[C@@H]3CCC4=CC(=O)C=C[C@]4(C)[C@@]3(Cl)[C@@H](O)C[C@@]21C | 10 µM (active)
Cc1cccc(C)c1N(CCCc1cccnc1)C(=O)C(C)N (stereo unspecified) | 11.2 µM (active)
CO[C@@H]1[C@@H](O[C@@H]2O[C@H](C)[C@@H](O[C@H]3C[C@@](C)(O)[C@@H](OC(=O)CC(C)C)[C@H](C)O3)[C@H](N(C)C)[C@H]2O)[C@@H](CC=O)C[C@@H](C)[C@@H](O)/C=C/C=C/C[C@@H](C)OC(=O)C[C@H]1O | 12.6 µM (active)
O=C(CCCN1CCC(n2c(=S)[nH]c3ccccc32)CC1)c1ccc(F)cc1 | 8.91 µM (active)
CC(CN(C)C)CN1c2ccccc2S(=O)(=O)c2ccccc21 (stereo unspecified) | 17.8 µM (active)

Same assay, conditions: GBM patient neurospheres viability, ATP luminescence, 48 h; tumour line D

SMILES | Potency
CCCOc1ccc2nc(NC(=O)OC)sc2c1 | 10 µM (active)
Cc1ccc(C2(O)CCN(CCCC(=O)c3ccc(F)cc3)CC2)cc1 | 12.6 µM (active)
O=C(CCCN1CCC(n2c(=S)[nH]c3ccccc32)CC1)c1ccc(F)cc1 | 11.2 µM (active)

System: astro (control astrocytes)
Assay: as above
Conditions: viability, ATP luminescence, 48 h; series mostly up to 45.9 µM
Outline: as §1

SMILES | Potency
C=Cc1ccccc1 | inactive
CCCOc1ccc2nc(NC(=O)OC)sc2c1 | 6.31 µM (active)
CC(=O)S[C@@H]1CC2=CC(=O)CC[C@]2(C)[C@H]2CC[C@@]3(C)[C@@H](CC[C@@]34CCC(=O)O4)[C@H]12 | inactive
CC[C@H]1OC(=O)[C@H](C)[C@@H](O[C@H]2C[C@@](C)(OC)[C@@H](O)[C@H](C)O2)[C@H](C)[C@@H](O[C@@H]2O[C@H](C)C[C@H](N(C)C)[C@H]2O)[C@](C)(O)C[C@@H](C)[C@@H]2N[C@@H](COCCOC)O[C@@H]([C@H]2C)[C@]1(C)O | inactive
CC(C)(C)NC(=O)[C@H]1CC[C@H]2[C@@H]3CC=C4C=C(C(=O)O)CC[C@]4(C)[C@H]3CC[C@]12C | inactive
C=C1CC2C3CCC4=CC(=O)C=C[C@]4(C)[C@@]3(F)[C@@H](O)C[C@]2(C)[C@@]1(O)C(=O)COC(C)=O (stereo partly specified) | inactive
O.O=C([O-])CC([S-])C(=O)[O-].[Au+].[Na+].[Na+] (stereo unspecified) | inactive
CCOc1ccc(N=C(C)Nc2ccc(OCC)cc2)cc1 | inactive
COC1=C(C(=O)O)N2C(=O)[C@@H](NC(=O)[C@H](N)C3=CCC=CC3)[C@H]2SC1 | inactive
O=C(Nc1ccc(/C=C/c2ccc(NC(=O)c3cc(S(=O)(=O)O)c4cccnc4c3O)cc2S(=O)(=O)O)c(S(=O)(=O)O)c1)c1cc(S(=O)(=O)O)c2cccnc2c1O | inactive
CC(C(=O)O)c1ccc(C2CCCCC2)c2ccccc12 (stereo unspecified) | inactive
NCCC[C@H](N)C(=O)O | inactive
CC(=O)OC[C@H]1O[C@@H](O[C@H]2[C@H](O)[C@@H](OC(=O)c3ccccc3C(=O)O)[C@H](O)O[C@@H]2COC(C)=O)[C@H](O)[C@@H](OC(=O)c2ccccc2C(=O)O)[C@@H]1O | inactive
C[C@]12CC[C@@H]3c4ccc(OS(=O)(=O)O)cc4CC[C@H]3[C@@H]1CCC2=O | inactive
CCCCCCCCCCCCCCCC(=O)OC[C@@H](COP(=O)([O-])OCC[N+](C)(C)C)OC(=O)CCCCCCCCCCCCCCC | inactive
N[C@@H](C(=O)N[C@H]1C(=O)N2C(C(=O)O)=C(Cl)CC[C@H]12)c1ccccc1 | inactive
CCC(C)(C)OC(=O)N[C@@H](Cc1c[nH]c2ccccc12)C(=O)N[C@@H](CCSC)C(=O)N[C@@H](CC(=O)O)C(=O)N[C@@H](Cc1ccccc1)C(N)=O | inactive

Source: PubChem BioAssay (NCATS)
